# Results: the supplement of paper PMC6555819
# Experiments:
# Assay in all cases: PBM binding z-score (relative to random genomic background probes); higher = stronger binding; sequences stand for … in GC…GCGATTGACAGCGTAGAATGAAGG
# [1] = test system: FXR:RXRa (NR concentration 270 nM, RXRa partner concentration 90 nM)
# Summary of the method: (§1)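 Custom Agilent 4×180K protein-binding microarrays carried double-stranded probes, each with a 34-nt variable region. These regions held direct-repeat seeds, single-nucleotide variants, half-site ablations and random human genomic background sequences. Ligand-free nuclear receptor dimers were incubated on the arrays for 1 h, antibodies against each partner (one per run) detected binding, and scanned fluorescence was regression-normalized. Binding z-scores take the random background probes as reference.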
# [2] = test system: LXRa:RXRa (NR concentration 270 nM, RXRa partner concentration 90 nM)
# Summary of the method: as §1
# [3] = test system: LXRa homodimer (NR concentration 270 nM)
# Summary of the method: as §1
# [4] = test system: LXRb:RXRa (NR concentration 270 nM, RXRa partner concentration 90 nM)
# Summary of the method: as §1
# [5] = test system: LXRb homodimer (NR concentration 270 nM)
# Summary of the method: as §1
# [6] = test system: PPARa:RXRa (NR concentration 270 nM, RXRa partner concentration 90 nM)
# Summary of the method: as §1
# [7] = test system: PPARg:RXRa (NR concentration 180 nM, RXRa partner concentration 90 nM)
# Summary of the method: as §1
# [8] = test system: PPARg:RXRa 270nM:90nM, anti-RXR (NR concentration 270 nM, RXRa partner concentration 90 nM)
# Summary of the method: as §1
# [9] = test system: PPARg:RXRa 30nM:10nM, anti-RXR (NR concentration 30 nM, RXRa partner concentration 10 nM)
# Summary of the method: as §1
# [10] = test system: PPARg:RXRa 90nM:30nM, anti-RXR (NR concentration 90 nM, RXRa partner concentration 30 nM)
# Summary of the method: as §1
# [11] = test system: PPARg:RXRa DBDmut IVT, anti-RXR (DBD mutation: RXRa K156A/R161A, NR concentration 270 nM, RXRa partner concentration 90 nM)
# Summary of the method: as §1
# [12] = test system: PPARg:RXRa IVT, anti-PPARg (NR concentration 270 nM, RXRa partner concentration 90 nM)
# Summary of the method: as §1
# [13] = test system: PPARg DBDmut:RXRa IVT, anti-PPARg (DBD mutation: PPARg1 K132A/R137A, NR concentration 270 nM, RXRa partner concentration 90 nM)
# Summary of the method: as §1
# [14] = test system: PPARg DBDmut IVT, anti-PPARg (DBD mutation: PPARg1 K132A/R137A, NR concentration 270 nM)
# Summary of the method: as §1
# [15] = test system: PPARg homodimer (NR concentration 180 nM)
# Summary of the method: as §1
# [16] = test system: PXR:RXRa (NR concentration 270 nM, RXRa partner concentration 90 nM)
# Summary of the method: as §1
# [17] = test system: PXR homodimer (NR concentration 270 nM)
# Summary of the method: as §1
# [18] = test system: RARa:RXR (NR concentration 270 nM, RXRa partner concentration 90 nM)
# Summary of the method: as §1
# [19] = test system: RARa homodimer (NR concentration 270 nM)
# Summary of the method: as §1
# [20] = test system: RARb:RXRa (NR concentration 270 nM, RXRa partner concentration 90 nM)
# Summary of the method: as §1
Sequence,PBM binding z-score [1],PBM binding z-score [2],PBM binding z-score [3],PBM binding z-score [4],PBM binding z-score [5],PBM binding z-score [6],PBM binding z-score [7],PBM binding z-score [8],PBM binding z-score [9],PBM binding z-score [10],PBM binding z-score [11],PBM binding z-score [12],PBM binding z-score [13],PBM binding z-score [14],PBM binding z-score [15],PBM binding z-score [16],PBM binding z-score [17],PBM binding z-score [18],PBM binding z-score [19],PBM binding z-score [20]
TCATTTAGGTAAATGCTAGGTGAAAGTCCGATCT,0.568,0.673,0.0938,0.395,0.604,1.41,0.312,1.97,3.57,2.65,3.13,2.44,1.71,1.17,0.343,0.445,-0.0267,0.799,0.628,0.562
ATCTCTAGTTAAAGATAGTTCAGTGAATGCAAAT,0.285,1.29,0.86,0.823,0.612,0.58,0.585,0.484,0.404,0.51,-0.115,0.245,0.633,1.63,0.523,0.98,1.18,1.1,1.54,0.647
CGAACTAGGTCAGAACAGGACAGAGAAGGATGAT,1.6,0.878,0.159,0.278,-0.292,2.94,5.04,4.26,1.71,3.03,7.13,7.18,1.45,0.658,0.782,0.74,0.047,0.515,0.919,2.88
CGCGAAAGGTCGTGCTCAGGTGAGTATACCAAAC,5.65,3.9,0.199,3.55,-0.0921,4.89,3.65,4.46,0.769,2.86,0.794,1.92,0.376,-0.142,2.14,3.61,0.0719,4.63,0.019,4.18
AGAATGAGGTTACCAAAGATCAGCGAAACGCTTG,1.92,6.09,-0.342,3.38,-0.405,3.24,2.63,2.59,0.865,1.64,4.05,3.33,1.77,0.58,0.597,1.32,-0.226,2.13,0.0511,2.08
TCTTGGAGGACACGAAGGTCAGAGCTTTCCAGAG,1.51,1.47,0.0796,1.27,-0.69,2.1,0.905,2.2,2.51,2.31,2.12,2.46,-0.251,-0.635,0.788,1.93,0.605,1.86,-0.208,3.36
TCATATAGGTAAATGCTAGGTAAAAGTCCGATCT,1.25,1.02,0.456,0.888,0.06,1.36,0.914,2.29,3.89,2.93,4.04,2.3,0.817,0.766,0.885,0.727,0.893,0.814,1.8,0.393
TCGAGTAGGCTAGGGGCATTCAGAATGGCGTCGA,-0.172,-0.557,-0.903,-0.262,-1.16,0.162,-0.111,0.716,0.676,0.504,0.831,-0.362,-1.38,-1.61,-0.968,-0.194,-0.983,-0.131,-1,0.171
GCTTGTAGCTCAAGGTTAAGAAAGACTAAGCTAA,-0.0638,0.559,-0.361,0.165,-0.751,0.893,-0.394,0.557,-0.472,0.243,-0.582,-0.296,-0.734,-0.739,-0.599,0.28,-0.587,0.556,-0.601,0.721
ACTCGGAGGACAAAGGGCAGAGCTACGCCAGTGA,0.0109,0.0817,-0.605,-0.115,-0.71,1.88,3.1,4.39,2.2,4.28,0.11,0.678,-1.42,-1.85,0.364,-0.273,-0.407,0.077,-0.16,2.17
CCTGCTAGGTCATGGTCAGATAATCTACAGTATG,3.8,2.5,0.343,1.93,0.146,3.64,2.85,2.71,0.675,1.95,4.17,3.84,0.574,0.147,1.88,1.35,-0.264,2.59,0.0727,3.92
TTACCAAGGTGAGCTGAGGTGGTTGATCCAACTC,-0.284,-0.505,-0.878,-0.761,-1.22,0.275,-0.0433,0.188,-0.313,0.186,0.594,1.48,-0.51,-0.991,-0.428,0.478,-0.709,1.53,-0.848,0.757
TTACCAAGGTGAAGGGTCGTTGATGCACGCCTTG,1.88,1.13,-0.449,1.03,-0.693,3.65,6.01,6.42,4.63,6.33,1.59,4,0.187,-0.561,0.981,1.57,-0.419,2.72,-0.291,2.08
CCTACTGGGCCAAGGCCATTGATCAGTCAAAGCA,-0.412,-0.51,-0.664,-0.606,-0.891,-0.0978,0.449,0.724,-0.7,-0.174,2.95,2.89,-0.753,-1.61,0.0949,-0.456,-0.233,-0.557,-0.85,0.554
